Over roughly 35,000 sequences, “fluorescence intensity (a.u.)” has its median near 10,000; the highest 2% begin near 52,000. Many of the other results were omitted from the sample, so the highest values are more common in it than they were.
target: T1, OsWOX13 (Oryza sativa, UniProt Q5QMM3 1-267); experiment: protein-binding microarray (RPBM); PBS, 2% BSA, 51.3 ng/ul salmon testes DNA, 50 uM zinc acetate, 200 nM TF, 25 C, 1 h; high values mean tight binding; details: protein: recombinant; tags: N-terminal polyhistidine and DsRed monomer fusion (pET32a); label: CyDye5-dUTP incorporated in the synthesized complementary strand; 3' TTTTT single-stranded linker to array surface; dsDNA, one strand shown
T1 sequence: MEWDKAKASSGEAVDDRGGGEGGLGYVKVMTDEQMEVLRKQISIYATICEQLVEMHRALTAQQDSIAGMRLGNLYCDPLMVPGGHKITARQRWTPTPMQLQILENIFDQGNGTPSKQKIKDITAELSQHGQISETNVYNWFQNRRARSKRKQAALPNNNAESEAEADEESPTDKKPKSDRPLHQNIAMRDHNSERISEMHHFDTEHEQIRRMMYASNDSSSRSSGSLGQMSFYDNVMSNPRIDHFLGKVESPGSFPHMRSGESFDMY
Procedure, shortened: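 An Axon 4000B scanner gave the binding signal as per-feature fluorescence intensity in arbitrary units. This followed washing of a custom Agilent array that had been incubated for 1 h at 25 °C with 200 nM protein in PBS, 2% BSA, salmon testes DNA and 50 µM zinc acetate. The proteins were transcription factors fused at the N-terminus to polyhistidine and DsRed, expressed in E. coli BL21-CodonPlus and purified on Ni–NTA.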

| Sequence | binding signal |
| --- | --- |
| CATAATTGCACGATCATTGATTTTGGAACATTCTGAGGCTCGGAGTCACCTAGTGCAG | 57100 fluorescence intensity (a.u.) |
| TTGTAATTAATTAACTGATTAATTAAACTGCATGAATTTTCGGAGTCACCTAGTGCAG | 60100 fluorescence intensity (a.u.) |
| TCAAGCTTCTGCAATTTAGTTGATTGATCGAATTAATCAGCGGAGTCACCTAGTGCAG | 24600 fluorescence intensity (a.u.) |
| TCTAAACATATCCAGATAAATTATTCTGAGATGAGTCTCACGGAGTCACCTAGTGCAG | 3670 fluorescence intensity (a.u.) |
| GTTAATTTTGTGAAATATGTTTGCTGGTTAGTGAATTGTACGGAGTCACCTAGTGCAG | 12400 fluorescence intensity (a.u.) |
| TATTGATTAAATTTAATTTATAGATAGACTAATATTTTACCGGAGTCACCTAGTGCAG | 29800 fluorescence intensity (a.u.) |
| TAATTGATGTAATTTAAATTATTCTTGGTCTTAGTGTATACGGAGTCACCTAGTGCAG | 54800 fluorescence intensity (a.u.) |
| TCTGAGATTTATTGATTAGATTATAACGTAATCGTTGTTACGGAGTCACCTAGTGCAG | 29300 fluorescence intensity (a.u.) |
| ATCTGATTGATACAGTACTTATTCACTGGAGTAGTATTTCCGGAGTCACCTAGTGCAG | 40800 fluorescence intensity (a.u.) |
| TAGATAGATTTAGTTTTGATAATGGATAGAGATATTGCCCCGGAGTCACCTAGTGCAG | 11600 fluorescence intensity (a.u.) |
| AAATTTTGAAATTGTTAATATGATATAAATGAGATATAGCCGGAGTCACCTAGTGCAG | 3970 fluorescence intensity (a.u.) |
| GGGACAATCAGGGATTGTATGGTTTGAAGCTGATTTTGGCCGGAGTCACCTAGTGCAG | 3320 fluorescence intensity (a.u.) |
| CTGTGAATTGATTCATCTCTCACACATGGTTCTCCACTATCGGAGTCACCTAGTGCAG | 9680 fluorescence intensity (a.u.) |
| AAAGTGACTGAATTTTAAGTCATCGGAAATTTACACGCTCCGGAGTCACCTAGTGCAG | 15400 fluorescence intensity (a.u.) |
| ATGGATGACTGTGATATGATATCTTACACATCAATGATAGCGGAGTCACCTAGTGCAG | 7720 fluorescence intensity (a.u.) |
| AATGGGAACTAATGGGCCGGATTGACTACTTTGCTACATTCGGAGTCACCTAGTGCAG | 3240 fluorescence intensity (a.u.) |
| ATAATTATTTAAATTATATGCATACACCTAGGTGCCATGGCGGAGTCACCTAGTGCAG | 38800 fluorescence intensity (a.u.) |
| ACTATTCTATTATGATGATTAGGCTGTTATTGGTTGAAGTCGGAGTCACCTAGTGCAG | 7170 fluorescence intensity (a.u.) |
| CTGATTAATTGCCAGTAATTTGATTTCAACCTTACGTGTACGGAGTCACCTAGTGCAG | 53000 fluorescence intensity (a.u.) |
| ACATGACTAATCTTATTGACTTAAGAGCTGATTAGGATACCGGAGTCACCTAGTGCAG | 20200 fluorescence intensity (a.u.) |
| AAACATTAATTAATACCATAATAGTTAGGTGACAATTGACCGGAGTCACCTAGTGCAG | 27100 fluorescence intensity (a.u.) |

| Sequence | binding signal |
| --- | --- |
| TGATTTCATGATTGATAGCTACATATCTTAGTTTCACACCCGGAGTCACCTAGTGCAG | 40200 fluorescence intensity (a.u.) |
| TTTGATTGTGGTTATTGCACTGAAATTTTACAGATATTGTCGGAGTCACCTAGTGCAG | 31800 fluorescence intensity (a.u.) |
| ATCCGTCATCTGATTTAATCTCATACGTCCGCTATCCTCCCGGAGTCACCTAGTGCAG | 4210 fluorescence intensity (a.u.) |
| CATGTTAATTTGGGACGAGAGTCGGACTCCTATTTCCTTTCGGAGTCACCTAGTGCAG | 7570 fluorescence intensity (a.u.) |
| TGGCACACTAATTAGGGAGAAAATCTCTATCTTGTGTTGTCGGAGTCACCTAGTGCAG | 9710 fluorescence intensity (a.u.) |
| CTCAGCCTGATTAATCGGAGATAATGAGTCTACGAATTTGCGGAGTCACCTAGTGCAG | 9790 fluorescence intensity (a.u.) |
| AAGAATTAATTAATGTTTAACTAGATGGCCTTATTATCTCCGGAGTCACCTAGTGCAG | 34300 fluorescence intensity (a.u.) |
| GAAATTATTTGAAATTTTGACTGATTTTGAATGAATTTGACGGAGTCACCTAGTGCAG | 15200 fluorescence intensity (a.u.) |
| GCTCGATTGCCTTTTCATCATTCACATTGTTCTTCTTCTTCGGAGTCACCTAGTGCAG | 11600 fluorescence intensity (a.u.) |
| TATTTTGGACCCATGATAGATTGATTTAGAACATGCGGAGCGGAGTCACCTAGTGCAG | 11400 fluorescence intensity (a.u.) |
| TGCTAGTTAATATAATCTACTAATTAAAATAGTCGATTGACGGAGTCACCTAGTGCAG | 6000 fluorescence intensity (a.u.) |
| TAGTCAATTACTACTAGGTATGTGCTATTCATAACCATGACGGAGTCACCTAGTGCAG | 7320 fluorescence intensity (a.u.) |
| ACAATTAATTTAATTAAATTGAGGTCAGCCATGCATGCAGCGGAGTCACCTAGTGCAG | 64800 fluorescence intensity (a.u.) |
| TGGGCAGCAGCTTGATTTGATTGCTTCATTTATCAAGTTGCGGAGTCACCTAGTGCAG | 13600 fluorescence intensity (a.u.) |
| AGCTGATCTATCCAAATTGGTGAAACTAATTGTAAATTCTCGGAGTCACCTAGTGCAG | 11000 fluorescence intensity (a.u.) |
| TTTAGGATTGAAGTAAACTGTAAACTATATGTCTGACCGCCGGAGTCACCTAGTGCAG | 16600 fluorescence intensity (a.u.) |
| GCTAATTAAGTCCATTGCACATAGATCGATATGTGTACACCGGAGTCACCTAGTGCAG | 27700 fluorescence intensity (a.u.) |
| TTCACGCTTGATTGGGCTGGGATTAAGGCCCATTTATACACGGAGTCACCTAGTGCAG | 23500 fluorescence intensity (a.u.) |
| GTTTTATTCTGATTAAATTAAATGCCACAGGGACATTGTCCGGAGTCACCTAGTGCAG | 9600 fluorescence intensity (a.u.) |
| ACGATCAAATTTAGACATGGAAACTCGTGACTGTGCTTATCGGAGTCACCTAGTGCAG | 6550 fluorescence intensity (a.u.) |
| TCACAATAGATAATTTATTCACTGAAAATTTTAGTTTTGGCGGAGTCACCTAGTGCAG | 11100 fluorescence intensity (a.u.) |
